Screens: PubChem BioAssay, National Center for Advancing Translational Sciences (NCATS)
Compounds with a hit are over-represented: about 0.42% of the library has one in this group of screens.
GAA spleen mod = inhibits or activates alpha-glucosidase in human spleen homogenate. P10253. human spleen homogenate, 4-MU-alpha-glucoside fluorescence. Potency, µM (doses to about 79.9 µM), for the others: at the top dose activity change, negative = inhibition, hits mostly inhibitors. actives 0.006% (n = 240,000). AID 2112;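 also: 0% = enzyme with vehicle and -100% = no enzyme basal signal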
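Human spleen homogenate (1 ug) incubated with compounds and 1 mM 4-methylumbelliferyl-alpha-D-glucopyranoside in pH 5.0 citrate/phosphate buffer, 37 C, 40 min. Stopped at pH 10; 4-MU fluorescence (Ex 365/Em 440 nm); AC50 by Hill fit.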
GAA glycogen mod = inhibitors or activators of human alpha-glucosidase glycogen cleavage; recombinant GAA, glycogen substrate, Amplex Red glucose oxidase fluorescence; Potency, µM (titrated, usually from 76.4 µM), without a hit: at the top dose activity change, negative = inhibition, hits mostly inhibitors; actives 0.38% (n = 300,000);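 also: 0% = full enzyme reaction and -100% = no-enzyme basal signal; the screen sought inhibitors and activators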
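Natural-substrate format: glycogen cleavage by 4 nM human enzyme, glucose read by Amplex Red coupling (Ex 573, Em 610 nm). Normalized to enzyme and no-enzyme controls.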
GAA inhib = inhibitors of human lysosomal alpha-glucosidase; P10253; purified human GAA, 4-MU-alpha-glucoside fluorescence; Potency, µM (titrated, usually from 76.9 µM), inactives show top-dose activity change, negative = inhibition, actives largely listed as inhibitors; actives 0.005% (n = 200,000); AID 1466;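 also: plate controls were uninhibited enzyme wells for no effect and no-enzyme background for full effect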
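Endpoint fluorogenic read: 20 min room-temperature reaction of 4 nM human alpha-glucosidase with 400 uM 4-methylumbelliferyl-alpha-D-pyranoside, pH 5.0, quenched with 1M NaOH/1M glycine pH 10. AC50 from Hill modeling.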
Lamin A splicing = changes lamin A minigene splicing in HeLa cells | Potency, µM (titrated, usually from 46.1 µM), without a hit: top-dose ratio change, negative = inhibition, most hits filed as inhibitors | AID 1487 | HeLa LMNA splicing GFP/RFP minigene ratio, 48 h | actives 0.01% (n = 200,000); active = well fitted inhibition curve with a large enough effect in the signal ratio, with a control signal flat, not every such curve was filed as active; inconclusive = small, poorly fitted or top-dose-only effect, or effect the other way, or a change in a side signal; the % refers to the signal ratio
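S3 HeLa stable clones carrying a lamin A-EGFP splicing minigene plus DsRed2 were seeded at 600 cells/well in Opti-MEM with 2% FBS, pin-dosed and incubated 48 h at 37°C. Acumen cytometry (488 nm) gave the GFP/RFP total-intensity ratio.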
N370S GC = inhibits or activates N370S mutant glucocerebrosidase | P04062 | N370S GC spleen homogenate, 4MU-glucoside fluorescence | Potency, µM (top dose mostly 59.4 µM), without a hit: top-dose activity change, negative = inhibition, usual class: inhibitors | actives 0.092% (n = 330,000) | AID 2101;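 also: 0% = full enzyme activity and -100% = no enzyme basal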
* = called active by the depositor; ? = inconclusive; / = no result given; [ ] = another dose, or the depositor's remark. Unless noted, calls follow the shape of the dose curve; as a rule, active = well fitted curve in the direction sought with a large enough effect; inconclusive = small, poorly fitted or top-dose-only effect, or another doubt; inactive = no such curve, though single readings can be large; an effect the other way counts as inactive or inconclusive. Unless noted, % is scaled to controls: 0 for no effect and ±100 for the full control effect; potency is read from the fitted curve at half-maximal effect.

SMILES | GAA spleen mod | GAA glycogen mod | GAA inhib | Lamin A splicing | N370S GC
COC(=O)C1C(O)CC[C@H]2CN3CCc4c([nH]c5ccccc45)C3C[C@H]12 (some centres undefined) | 8% | / | / | -16% | ?
c1cncc(-c2nc3ccccn3c2Nc2ccc3c(c2)OCCO3)c1 | -2% | 18% | -5% | -8% | -1%
Cn1c(SCC(=O)CC(=O)Nc2ccccc2)nnc1-c1ccc(O)cc1 | -1% | 1% | 2% | 8% | 14µM*
COc1ccc2c(c1O)-c1ccccc1CCN(C)C2 | 4% | -2% | / | / | 22%
NOCc1ccccc1 | -7% | / | / | / | -1%
Oc1cc(O)c2c(c1)O[C@H](c1ccc(O)c(O)c1)[C@H](O)C2 | 11%[29.1 µM] | 10µM* | / | -17% | -6%
COc1ccc(-c2nc(C#N)c(NCC3CCCO3)o2)cc1 (centres undefined) | -16% | 28µM* | -8% | 6% | 0%
Cc1ccc(-c2ccc(NC(=O)C3C4C=CC(C4)C3C(=O)O)cc2)o1 (centres undefined) | -3% | 40µM* | 7% | 2% | /
S=C(NCc1ccncc1)Nc1ccccc1 | 3% | 9% | 5% | -4%[46 µM] | -4%
Cc1cc(C)cc(N(CC(=O)Nc2ccc(C)cc2Cl)S(=O)(=O)c2c(C)[nH]c(=O)[nH]c2=O)c1 | / | 12%[76.3 µM] | / | / | 0.25µM*
COc1ccc(N=Cc2c(O)c3ccccc3n2C(C)=O)cc1 | -1% | -28% | / | / | -1%
CCCCCCCCCCCCCCCCOCC(COP(=O)([O-])OCC[N+](C)(C)C)OC (centres undefined) | 5% | / | / | / | -5%
CCOc1ccc(N(CC(=O)NCc2ccc(C)cc2)S(=O)(=O)c2c(C)[nH]c(=O)[nH]c2=O)cc1 | / | -5%[76.3 µM] | / | / | ?
C/C=C/c1cc(CN2CCN(c3ccccc3)CC2)c(O)c(OC)c1 | 1% | ? | 6% | ? | -8%
CCOc1cccc(/C=N/NC(=S)Nc2ccccc2[N+](=O)[O-])c1O | 0% | 2% | 3% | ? | 2%
O=c1ccc2cc(O)c(O)cc2o1 | 5% | 6.3µM* | ? | ? | ?
COc1ccc(NC(=S)N(CCc2c(C)[nH]c3ccc(C)cc23)Cc2ccco2)cc1 | -8% | -20% | -5% | ? | 20%
CC(C)c1onc(-c2c(Cl)cccc2Cl)c1COc1ccc(/C=C/c2cccc(C(=O)O)c2)c(Cl)c1 | 7% | / | / | / | 10%
COc1ccc(C(c2c(NC(C)=O)sc3c2CCCC3)N2CCN(CCO)CC2)cc1OC (centres undefined) | 2% | -1% | 5% | / | 14µM*
COc1ccccc1CNC(=O)Nc1cccs1 | 0% | 28µM* | -3% | 7% | 26%
COc1ccc(S(=O)(=O)Nc2c(C(=O)O)[nH]c3ccc(OC)cc23)c(OC)c1 | / | ? | / | / | 0%
CC(=O)OCC1OC(C#Cc2ccccc2)C=CC1OC(C)=O (centres undefined) | -4%[17.4 µM] | / | / | / | -3%[12.8 µM]
COc1ccc(-c2cnnc(N/N=C/c3ccc(O)c(O)c3)n2)cc1 | -9% | 11µM* | -2% | ? | -13%
C/C(=N\Nc1ccc(C(=O)O)cc1)c1ccc2c(c1)Nc1ccccc1S2 | 3% | 11µM* | / | / | -8%
c1ccc(-c2ccc3c(c2)NCCN3)cc1 | -5% | 8.9µM* | / | / | -12%
SMILES | GAA spleen mod | GAA glycogen mod | GAA inhib | Lamin A splicing | N370S GC
OC[C@@H]1[C@@H](c2ccc(F)cc2)C(c2ccc(F)cc2)=NN1c1ccccc1 | 8%[119 µM] | / | / | / | ?
COc1cc(N(C)C)cc(CN(C)CCc2ccc([N+](=O)[O-])cc2)c1O | -8% | / | / | / | -9%
O=C(NCc1cccnc1)NC1(C(F)(F)F)Oc2ccccc2O1 | -5% | 25µM* | -11% | ? | -6%
Cc1cc(C)n2c(Nc3ccc4c(c3)OCCO4)c(-c3ccc(C)o3)nc2n1 | -15% | 18% | -11% | -2% | 24%
CCOc1cccc(CNc2ccc(O)cc2)c1OCc1ccccc1Cl | -2% | 6.3µM* | -1% | -7% | 8%
O=C(COc1ccc2ccccc2c1)NNC(=O)Cc1ccccc1 | -12% | 9% | -1% | -16% | -15%
Cc1ccc(-n2c(CNc3cccc(Cl)c3)n[nH]c2=S)cc1 | -2% | 28µM* | -3% | / | 2%
Nc1cc(-c2ccccc2)ccc1O | -2% | 10µM* | -6% | ? | -7%
CCn1c(=O)n(C2=C(CO)CN(CC3CCCCCCC3)CC2)c2ccccc21 | -21% | / | / | / | -3%
Cc1cnc(CNc2ccnc(-c3ccccc3C(F)(F)F)n2)cn1 | -9% | / | / | 1% | -15%
CN1CCc2cccc3c2[C@@H]1Cc1ccc(O)c(O)c1-3 | -4% | 3.5µM* | ? | ? | -1%
COCCn1c(=O)c(-c2ccc(Cl)cc2)nc2cnc(Oc3cccc(Cl)c3)nc21 | -5% | / | / | 20% | 7%
FC(F)(F)c1ccccc1-c1nccc(NCc2ccccc2)n1 | 13% | / | / | 3% | 11µM*
COc1ccc(OC)c(S(=O)(=O)Nc2ccc(O)c3ccccc23)c1 | -7% | 14µM* | -2% | ? | 19%
COCCCNC(=S)NNC(=S)Nc1ccccc1 | -2% | 6.3µM* | -2% | / | -14%
CC(=O)Nc1ccc(SCCN2CCN(CC(C)C)CCC2=O)cc1 | 5% | / | / | / | -1%
Cc1ccc(-c2nc3ccccn3c2Nc2ccc3c(c2)OCCO3)o1 | / | 4.5µM* | / | / | /
COc1ccc(OC)c(S(=O)(=O)Nc2ccc(Oc3ccccc3)cc2)c1 | -3% | -6% | -7% | ? | -13%
N#C/C(=C\c1ccc(O)c(O)c1)S(=O)(=O)c1ccccc1 | -7% | 7.1µM* | -7% | -3% | -17%
COc1ccc(N2CCN(Cc3nc(N)nc(Nc4ccccc4OC)n3)CC2)cc1 | 11% | 40µM* | -5% | ? | -9%
Cn1c(CNc2ccccc2O)nc2ccccc21 | -6% | 14µM* | 4%[15.4 µM] | ? | 11%
COc1ccc(N(CC(=O)NCc2ccc(C)cc2)S(=O)(=O)c2c(C)[nH]c(=O)[nH]c2=O)cc1 | / | -3%[76.3 µM] | / | / | 8.9µM*
C#CCOCCOCCOCCNc1nc(N2CCOCC2)nc(N2CCN(C(=O)CCCCCCCCCCNC(=O)[C@@H]([C@H](C)CC)n3cc(CCCCCN)nn3)CC2)n1 | / | / | / | / | -29%
COc1ccc(S(=O)(=O)Nc2c(C(=O)O)[nH]c3ccccc23)c(OC)c1 | 4% | 3.5µM* | 0% | 7% | -6%
C[C@H](C(=O)OCO/N=[N+](\[O-])N1CCCC1)c1cccc2ccccc12 | 5% | / | / | / | -3%
